Inconclusive results are not listed. Activity calls are given as the source filed them. The call rests on the fitted dose curve.
Legend:
[1] = biological target: Acetylcholinesterase (Homo sapiens) (UniProt P22303); assay: Acetylcholinesterase (AChE) small molecule antagonists: colormetric cell-based qHTS assay (AID 1347395); further: nearly all actives have a fitted effect of over 30% in size
Procedure, shortened: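 After overnight attachment at 37 C, SH-SY5Y cells get 30 min compound exposure; detection cocktail (acetylthiocholine, DTNB) then incubates 90 min at 37 C, and absorbance reflects AChE-generated thiocholine.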

[2] = biological target: Acetylcholinesterase (Homo sapiens) (UniProt P22303); assay: Acetylcholinesterase (AChE) small molecule antagonists: enzyme-based qHTS assay (AID 1347397); conditions: Potency: AChE enzyme activity inhibition; outcome: AChE enzyme activity inhibition; further: nearly all actives have a fitted effect of over 55% in size
Procedure, shortened: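 Compound or DMSO vehicle was pin-transferred onto recombinant human AChE (50 mU/mL as dispensed) and left 30 min at room temperature. Acetylthiocholine with DTNB then started the reaction, read colorimetrically 10 min later.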

[3] = biological target: Acetylcholinesterase (Homo sapiens) (UniProt P22303); assay: Acetylcholinesterase (AChE) small molecule antagonists: fluorescence cell-based qHTS assay (AID 1347398); conditions: Potency: AChE activity; outcome: AChE activity; further: nearly all actives have a fitted effect of over 50% in size
Procedure, shortened: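 Using neuroblastoma SH-SY5Y cells as the enzyme source, test chemicals are preincubated 30 min at 37 C; AChE-driven acetylthiocholine cleavage is then quantified by thiocholine-dependent Thiolite Green fluorescence after 40 min at room temperature.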

[4] = biological target: Acetylcholinesterase (Homo sapiens) (UniProt P22303); assay: Acetylcholinesterase (AChE) small molecule antagonists: enzyme-based qHTS assay with human liver microsomes (AID 1347399); conditions: Potency: qHTS inhibition; outcome: qHTS inhibition; further: nearly all actives have a fitted effect of over 60% in size
Procedure, shortened: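 Recombinant human AChE (50 mU/mL in the enzyme mix) and human liver microsomes (0.25 mg/mL final) were preincubated with compound and NADPH (0.25 mg/mL final) for 30 min at 37 C. Acetylthiocholine/DTNB was then added; thiocholine was read colorimetrically after 10 min at room temperature.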
On the % scale 0 is the no-effect control and ±100 the full control effect.

Acetylcholinesterase (Homo sapiens), sequence (P22303 whole entry, looked up): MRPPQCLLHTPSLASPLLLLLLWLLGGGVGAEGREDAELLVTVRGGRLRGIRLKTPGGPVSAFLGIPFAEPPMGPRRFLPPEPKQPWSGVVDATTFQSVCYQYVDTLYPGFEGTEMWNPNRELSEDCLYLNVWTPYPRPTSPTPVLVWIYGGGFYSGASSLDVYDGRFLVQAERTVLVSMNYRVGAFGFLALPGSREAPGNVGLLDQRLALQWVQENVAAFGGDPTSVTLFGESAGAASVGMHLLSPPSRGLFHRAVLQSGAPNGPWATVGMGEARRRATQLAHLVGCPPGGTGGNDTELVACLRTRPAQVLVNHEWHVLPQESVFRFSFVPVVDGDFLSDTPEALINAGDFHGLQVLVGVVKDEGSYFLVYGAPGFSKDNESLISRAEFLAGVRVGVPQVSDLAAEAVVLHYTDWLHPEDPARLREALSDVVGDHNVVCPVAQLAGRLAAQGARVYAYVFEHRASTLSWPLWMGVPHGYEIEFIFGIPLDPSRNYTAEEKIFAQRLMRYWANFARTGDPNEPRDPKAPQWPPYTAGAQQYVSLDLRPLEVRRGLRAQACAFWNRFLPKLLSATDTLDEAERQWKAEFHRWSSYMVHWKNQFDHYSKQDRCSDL

C=CC(=C)CCCC(C)(C)OC(C)=O
inactive: Potency [1] | Potency [2] | Potency [3] | Potency [4]

CC/C=C\CCOC(C)=O
inactive: Potency [1] | Potency [2] | Potency [3] | Potency [4]

CCCCCc1ccc(O)cc1
inactive: Potency [1] | Potency [2] | Potency [3] | Potency [4]

CC(C)COC(=O)COc1cc(Cl)c(Cl)cc1Cl
inactive: Potency [1] | Potency [2] | Potency [3] | Potency [4]

COC(OC)(C(=O)c1ccccc1)c1ccccc1
inactive: Potency [1] | Potency [2] | Potency [3] | Potency [4]

CCCCCCCCCCCCC1CO1 (stereo not drawn)
inactive: Potency [1] | Potency [2] | Potency [3] | Potency [4]

CC(=O)N[C@@H](CCC(=O)O)C(=O)O
inactive: Potency [1] | Potency [2] | Potency [3] | Potency [4]

CCOC(=O)[C@H](CCc1ccccc1)N[C@H]1CS[C@H](c2cccs2)CN(CC(=O)O)C1=O
inactive: Potency [1] | Potency [2] | Potency [3] | Potency [4]

CC(C)c1ccc(C#N)cc1
inactive: Potency [1] | Potency [2] | Potency [3] | Potency [4]

CNCC(O)c1ccc(O)c(O)c1 (stereo not drawn)
inactive: outcome [1] | outcome [2] | outcome [3] | outcome [4]

COc1ncnc(NS(=O)(=O)c2ccc(N)cc2)c1OC
inactive: Potency [1] | Potency [2] | Potency [3] | Potency [4]

C[N+]1([O-])CCOCC1
inactive: Potency [1] | Potency [2] | Potency [3] | Potency [4]

CC1CCCO1 (stereo not drawn)
inactive: Potency [1] | Potency [2] | Potency [3] | Potency [4]

CC(C)(C)C1CCC(CC2=C(O)c3ccccc3C(=O)C2=O)CC1 (stereo not drawn)
inactive: Potency [1] | Potency [2] | Potency [3] | Potency [4]

CN1[C@@H]2CC[C@H]1CC(NC(=O)n1c(=O)[nH]c3ccccc31)C2 (stereo partly drawn)
inactive: Potency [1] | Potency [2] | Potency [3] | Potency [4]

Cc1ccc2sc3cccc(C)c3c2c1
inactive: Potency [1] | Potency [2] | Potency [3] | Potency [4]

O=S(=O)(c1ccccc1)c1ccc(Cl)cc1
inactive: Potency [1] | Potency [2] | Potency [3] | Potency [4]

CC1=CCCC(C)(C)C12CCC(C)O2 (stereo not drawn)
inactive: Potency [1] | Potency [2] | Potency [3] | Potency [4]

CCCCCCCC/C=C\CCCCCCCC(=O)OCC
inactive: Potency [1] | Potency [2] | Potency [3] | Potency [4]

CC1=C(CC=O)C(C)(C)CCC1
inactive: Potency [1] | Potency [2] | Potency [3] | Potency [4]

CC(C)SCc1ccco1
inactive: Potency [1] | Potency [2] | Potency [3] | Potency [4]

O=C(O)C(O)[C@H](O)[C@@H](O)[C@H](O)[C@H](O)CO (stereo partly drawn)
inactive: Potency [1] | Potency [2] | Potency [3] | Potency [4]

OC(C#CCN1CCCC1)(c1ccccc1)c1ccccc1
inactive: Potency [1] | Potency [2] | Potency [3] | Potency [4]

CCCCCCCCCCCCCc1ccccc1
inactive: Potency [1] | Potency [2] | Potency [3] | Potency [4]

C=C(C)C(=O)OCC(O)COc1ccc(C(C)(C)c2ccc(OCC(O)COC(=O)C(=C)C)cc2)cc1 (stereo not drawn)
inactive: Potency [1] | Potency [2] | Potency [3] | Potency [4]

CCN(CC)C(=O)N(CC)CC
inactive: Potency [1] | Potency [2] | Potency [3] | Potency [4]

CO[Si](OC)(c1ccccc1)c1ccccc1
inactive: Potency [1] | Potency [2] | Potency [3] | Potency [4]

Nc1ccc(Cl)c([N+](=O)[O-])c1
inactive: Potency [1] | Potency [2] | Potency [3] | Potency [4]

CCc1cccc(CC)c1NC(=O)CN(CC(=O)O)CC(=O)O
inactive: Potency [1] | Potency [2] | Potency [3] | Potency [4]

O=C(OCC(COC(=O)c1ccccc1)(COC(=O)c1ccccc1)COC(=O)c1ccccc1)c1ccccc1
inactive: Potency [1] | Potency [2] | Potency [3] | Potency [4]

CCOc1ccc2c(c1)C(C)CC(C)(C)N2 (stereo not drawn)
inactive: Potency [1] | Potency [2] | Potency [3] | Potency [4]

CC(N=C(NC#N)Nc1ccncc1)C(C)(C)C (stereo not drawn)
inactive: Potency [1] | Potency [2] | Potency [3] | Potency [4]

COC(=O)CC(C(C)=O)C(=O)OC (stereo not drawn)
inactive: Potency [1] | Potency [2] | Potency [3] | Potency [4]

CCCCN1C=CN(C)C1
inactive: activity, negative = inhibition [1] 0.291% [at 23.6 µM] | activity change, negative = inhibition [2] 1.48% [at 23.6 µM] | activity change, negative = inhibition [3] -2.29% [at 23.8 µM] | activity change, negative = inhibition [4] 0.0718% [at 23.6 µM]

N=C(N)N1CCc2ccccc2C1
inactive: activity, negative = inhibition [1] 3.08% [at 10.5 µM] | activity change, negative = inhibition [2] 0.139% [at 10.5 µM] | activity change, negative = inhibition [3] -0.69% [at 10.5 µM] | activity change, negative = inhibition [4] 2.85% [at 10.5 µM]

O=c1cc(CO)occ1O
inactive: Potency [1] | Potency [2] | Potency [3] | Potency [4]

N#CC1(c2ccc(F)cc2)CCC(=O)CC1
inactive: Potency [1] | Potency [2] | Potency [3] | Potency [4]

CCn1nc(Cc2ccccc2)cc1C1CCN(C[C@H]2C[C@H](N(C)[C@@H](C(=O)O)C(C)C)C[C@@H]2c2cccc(F)c2)CC1
inactive: Potency [1] | Potency [2] | Potency [3] | Potency [4]

CC(C)(O)CCCC1=CCC(C=O)CC1 (stereo not drawn)
inactive: Potency [1] | Potency [2] | Potency [3] | Potency [4]

CC(C)C(C)C
inactive: Potency [1] | Potency [2] | Potency [3] | Potency [4]

CCC(C=O)CC
inactive: Potency [1] | Potency [2] | Potency [3] | Potency [4]

C/C=C(/C(=C/C)c1ccc(OC(C)=O)cc1)c1ccc(OC(C)=O)cc1
inactive: Potency [1] | Potency [2] | Potency [3] | Potency [4]

From PubChem BioAssay (Tox21)
